# Source: PubChem BioAssay (National Center for Advancing Translational Sciences (NCATS))
# MARV entry inh: blocks Marburg virus binding or cell entry; Marburg virus pseudotype entry/binding inhibition, cell-based; 18,000 compounds, 6.5% hits; Potency, µM (highest dose often 49.2 µM), for the others: top-dose activity change, negative = inhibition, most hits filed as inhibitors
# LASV entry inh: blocks Lassa virus binding or cell entry. 18,000 compounds, 4.1% hits. AID 720533. Lassa virus pseudotyped entry inhibition, cell-based qHTS. Potency, µM (titrated, usually from 49.2 µM), without a hit: at the highest dose activity change, negative = inhibition, actives largely listed as inhibitors
# Starred values were filed as active, the others as inactive; ? = inconclusive; nt = no result given; ! = not active in a repeat; [ ] = another dose, or the depositor's remark. Sampled rows, rich in hits. Any-hit rate of the full collection: about 8%. Calls follow the shape of the full dose curve; tested in HEK293 cells. % is scaled to controls: 0 for no effect and ±100 for the full control effect; potency is read from the fitted curve at half-maximal effect.
SMILES,MARV entry inh,LASV entry inh
O=C(O)C1CC(CCCP(=O)(O)O)CCN1 (configuration not stated),-19%,-3%
CC1(C)O[C@@H]2C[C@H]3[C@@H]4C[C@H](F)C5=CC(=O)CC[C@]5(C)[C@H]4[C@@H](O)C[C@]3(C)[C@]2(C(=O)CO)O1,15%[17.8 µM],-7%[17.8 µM]
C=CCN1CCC2(C)c3cc(O)ccc3CC1C2C (configuration not stated),?,1%
O=C(NC(NC(=S)Nc1ccc(F)c([N+](=O)[O-])c1)C(Cl)(Cl)Cl)C(c1ccccc1)c1ccccc1 (configuration not stated),11µM*,11µM*
CC(=O)OCC(=O)[C@@]1(O)[C@H](C)C[C@H]2[C@@H]3C[C@H](F)C4=CC(=O)C=C[C@]4(C)[C@H]3[C@@H](O)C[C@@]21C,12%,-1%
CC(=O)c1ccc2c(c1)N(CCCN1CCC(CCO)CC1)c1ccccc1S2,11µM*,-30%[17.8 µM]
CC(=O)Nc1cc(C(=O)N2CCN(c3ccccc3)CC2C)cc2ncn(CCc3ccccn3)c12 (configuration not stated),-19%,-4%
O=C1NC(=S)NC(=O)C1C(=O)Nc1ccccc1,10%,-5%
OC[C@H]1O[C@@H](n2cnc3c(NCc4ccco4)ncnc32)[C@H](O)[C@@H]1O,13µM*,?
O=C(Nc1ncnc2c1ncn2[C@@H]1O[C@@H]2COP(=O)(O)O[C@H]2[C@H]1O)c1ccccc1,13%,1%
COc1cc(N)c(Cl)cc1C(=O)NC1CN2CCC1CC2 (configuration not stated),?,-3%
Cc1ncc(COP(=O)(O)O)c(CN)c1O,1%,-9%
COc1ccccc1C(=O)Nc1cccc(N2CCC(NCc3cnn(-c4ccccc4)n3)CC2)c1,11µM*,?
CCN(CC)CCOc1ccc(-c2nc3cc(Cl)ccc3s2)cc1,13µM*,?
Oc1ccc2c3c1O[C@H]1c4c(c5ccccc5n4Cc4ccccc4)C[C@]4(O)[C@H](C2)N(CC2CC2)CC[C@@]314,11µM*,16µM*
O=S1(=O)CC(N2CCN(CCO)CC2)CN1Cc1ccc(F)cc1 (configuration not stated),?,16%
CC[C@@H](C)[C@H]1O[C@]2(CC[C@@H]1C)C[C@@H]1C[C@H](C/C=C(/C)[C@H](O[C@@H]3C[C@H](OC)[C@H](O[C@@H]4C[C@H](OC)[C@@H](O)[C@H](C)O4)[C@H](C)O3)[C@@H](C)/C=C\C=C3CO[C@@H]4[C@H](O)C(C)=C[C@@H](C(=O)O1)[C@]34O)O2 (tested in a mixture with another compound),-4%,?
COc1cccc([C@@H]2Oc3ccc(Br)cc3C(=O)[C@@H]2OC(=O)N[C@H](C)C2CCCCC2)c1,-30%[8.59 µM],-14%[8.59 µM]
COC(=O)/C=C/C(=O)N[C@@H]1CC[C@@]2(O)[C@H]3Cc4ccc(O)c5c4[C@@]2(CCN3CC2CC2)[C@H]1O5,10µM*,28µM*
CCCCNc1cccc2c1S(=O)(=O)N[C@@H](Cc1ccccc1)CO2,-11%,15%
CCCC(=O)O[C@]1(C(=O)CO)CC[C@H]2[C@@H]3CCC4=CC(=O)CC[C@]4(C)[C@H]3[C@@H](O)C[C@@]21C,-5%,-2%
COC(=O)C1=C(C)N(Cc2ccccc2)C(=O)NC1c1cccc(C(F)(F)F)c1 (configuration not stated),17%[8.59 µM],5%[8.59 µM]
CC(C)NC(=O)c1cn(C2CCCN(C(=O)c3cc4ccccc4oc3=O)C2)nn1 (configuration not stated),-2%,-1%
CC(=O)c1ccc2c(c1)N(CCCN1CCN(CCO)CC1)c1ccccc1S2,10µM*,28µM*
COC(=O)CCC(=O)OC1(C)C(=O)C=C2C=C(C3CC3)N(c3ccc(OC)cc3)C=C2C1=O (configuration not stated),5%[8.59 µM],-14%[8.59 µM]
SMILES,MARV entry inh,LASV entry inh
CN(C)CC/C=C1\c2ccccc2COc2ccccc21,10µM*,-16%
C[CH2][Hg][S]c1ccccc1C(=O)O,?,1.1µM*
COc1cc(C)c(CN2CCC3(CCC(CNC(=O)c4ccnn4C)O3)CC2)cc1C (configuration not stated),?,3%
N#CC(C#N)=Cc1ccc(O)c(O)c1,7%,-21%
C=CCc1ccc(O)c(-c2cc(CC=C)ccc2O)c1,9%,-14%
Oc1c(Cl)cc(Cl)c2cccnc12,13µM*,?
CCSc1ccc2c(c1)N(CCCN1CCN(C)CC1)c1ccccc1S2,?,-17%[17.8 µM]
CCC(=O)O[C@]1(c2ccccc2)CCN(C)C[C@H]1C,7%,-4%
Fc1ccc(-c2cc(-c3cn[nH]c3-c3ccccn3)ccn2)cc1,8%,57%
Cc1cnc(-n2ncc(C(=O)NCCc3cccnc3)c2C)nc1-c1ccc(F)cc1,?,-13%
Fc1ccc(C(c2ccc(F)cc2)N2CCN(C/C=C/c3ccccc3)CC2)cc1,2.5µM*,32µM*!
CC(C)C[C@H]1COc2cccc(N3CCCCC3)c2S(=O)(=O)N1,17%,?
Cn1cnnc1Sc1c([N+](=O)[O-])ncn1C,-3%,-9%
C[C@]12CC[C@@H]3c4ccc(OC(=O)N(CCCl)CCCl)cc4CC[C@H]3[C@@H]1CC[C@@H]2O,44%,nt
CCC1CN(CC(=O)NCc2ccc3c(c2)OCO3)Cc2ccc(Cl)cc2O1 (configuration not stated),?,22%
Oc1cc(-c2cccs2)cc2c1OCCN(Cc1cn[nH]c1-c1ccc(Cl)cc1)C2,6%,-5%
OC(CN1CCN(c2cccc(Cl)c2)CC1)C(c1ccccc1)c1ccccc1 (configuration not stated),35µM*,28µM*
CO[C@H]1C[C@@H]2CC[C@@H](C)[C@@](O)(O2)C(=O)C(=O)N2CCCC[C@H]2C(=O)O[C@H](C(C)C[C@H]2CC[C@@H](O)[C@H](OC)C2)CC(=O)[C@H](C)/C=C(\C)[C@@H](O)[C@@H](OC)C(=O)[C@H](C)C[C@H](C)/C=C/C=C/C=C/1C (some centres not stated),?,-21%
CC1(C)C(=O)C=C[C@@]2(C)C1CC(O)[C@]1(C)C2CC[C@@]2(C)C(c3ccoc3)OC(=O)C3O[C@]312 (some centres not stated),13µM*,?
Oc1ccc2c3c1O[C@H]1c4c(c5ccccc5n4Cc4ccccc4)C[C@@]4(O)C(C2)N(CC2CC2)CC[C@]314,7.9µM*,14µM*
COc1ccc(-c2ccc(CN3C(CC(C)C)C(=O)N(Cc4cn(Cc5ccco5)nn4)CCS3(=O)=O)cc2)cc1OC (configuration not stated),-13%,nt
CCOC(=O)C1=C(C)NC(C)=C(C(=O)OC)C1c1cccc([N+](=O)[O-])c1 (configuration not stated),14µM*!,?
CC(C)C[C@H]1C(=O)N2CCC[C@H]2[C@]2(O)O[C@](NC(=O)[C@@H]3C=C4c5cccc6[nH]c(Br)c(c56)C[C@H]4N(C)C3)(C(C)C)C(=O)N12,?,25µM*!
O=C(Nc1ccc(Cl)c(Cl)c1)C1CC1,6%,-9%
CCC(/C=C1\Sc2ccc(OC)cc2N1CCO)=C\c1sc2ccc(OC)cc2[n+]1CCO,5%,-20%
SMILES,MARV entry inh,LASV entry inh
CCOC(=O)Nc1ccc2c(c1)N(C(=O)CCN1CCOCC1)c1ccccc1S2,18%[17.8 µM],-12%[17.8 µM]
COc1ccc(C(=O)NCc2ccc(OCCN(C)C)cc2)cc1OC,-17%,-12%
OC[C@H]1O[C@@H](n2cnc3c(NC4CCCC4)nc(Cl)nc32)[C@H](O)[C@@H]1O,13%,-17%
COc1cc([C@@H]2c3cc4c(cc3C(O[C@@H]3O[C@@H]5CO[C@@H](C)O[C@H]5[C@H](O)[C@H]3O)C3COC(=O)[C@@H]32)OCO4)cc(OC)c1OP(=O)(O)O (some centres not stated),2.8µM*,3.2µM*
COc1ccc(-c2nc3c(c4c2C[C@H](c2ccccc2)OC4)CN(C(=O)N[C@@H](C)C(=O)OC(C)C)CC3)c(C)c1,?,1%[8.59 µM]
COc1ccc(C2CC(=O)Oc3cc(OC)ccc32)cc1 (configuration not stated),9%,-9%
